Article PMC4336329 (PLoS ONE, 2015)
Out of some 310,000 compounds screened, about 14,000 (4.5%) showed an effect of 50% or more. Effects have a minus sign here. Only a selection was taken, and strong results are over-represented in it overall.

molecular target: human ether-à-go-go-related gene (hERG) potassium channel (human, UniProt Q12809); assay: primary screen, population patch clamp on CHO cells stably expressing hERG; higher = less effect of the substance
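Note: peak tail current of the secondary pulse compared with the same well before compound.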

Chain of human ether-à-go-go-related gene (hERG) potassium channel (Q12809 whole entry, looked up): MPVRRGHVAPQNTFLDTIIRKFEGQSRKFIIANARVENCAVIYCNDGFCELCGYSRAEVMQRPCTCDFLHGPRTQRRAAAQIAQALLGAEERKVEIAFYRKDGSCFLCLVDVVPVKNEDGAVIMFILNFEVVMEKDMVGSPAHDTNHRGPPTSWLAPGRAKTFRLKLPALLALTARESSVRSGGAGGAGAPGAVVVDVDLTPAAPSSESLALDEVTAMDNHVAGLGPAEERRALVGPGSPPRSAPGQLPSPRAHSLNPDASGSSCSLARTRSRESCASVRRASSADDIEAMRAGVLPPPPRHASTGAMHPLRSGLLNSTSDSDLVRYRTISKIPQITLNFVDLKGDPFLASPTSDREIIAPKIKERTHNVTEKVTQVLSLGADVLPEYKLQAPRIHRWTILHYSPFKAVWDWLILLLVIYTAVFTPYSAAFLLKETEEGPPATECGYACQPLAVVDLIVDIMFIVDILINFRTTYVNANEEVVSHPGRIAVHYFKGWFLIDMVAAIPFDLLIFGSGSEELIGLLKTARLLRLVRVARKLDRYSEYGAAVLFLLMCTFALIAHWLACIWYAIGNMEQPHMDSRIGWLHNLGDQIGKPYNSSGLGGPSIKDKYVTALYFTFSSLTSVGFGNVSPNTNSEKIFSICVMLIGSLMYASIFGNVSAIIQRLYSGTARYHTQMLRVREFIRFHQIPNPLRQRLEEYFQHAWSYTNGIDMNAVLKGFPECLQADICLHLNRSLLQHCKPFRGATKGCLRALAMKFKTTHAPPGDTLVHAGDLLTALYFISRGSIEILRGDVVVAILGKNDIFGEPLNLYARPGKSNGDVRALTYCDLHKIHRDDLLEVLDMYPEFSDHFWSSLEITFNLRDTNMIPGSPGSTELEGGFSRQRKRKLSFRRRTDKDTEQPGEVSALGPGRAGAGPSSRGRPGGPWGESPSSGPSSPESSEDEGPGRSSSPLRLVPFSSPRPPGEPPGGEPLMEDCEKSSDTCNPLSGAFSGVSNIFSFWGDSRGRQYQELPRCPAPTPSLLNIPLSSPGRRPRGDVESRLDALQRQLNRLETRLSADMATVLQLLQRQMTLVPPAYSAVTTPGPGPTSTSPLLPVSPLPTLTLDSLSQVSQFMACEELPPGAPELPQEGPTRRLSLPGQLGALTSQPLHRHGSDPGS

Row | SMILES | hERG current change (%, negative = inhibition) at 10uM [%]
1 | O=C(CN1CCN(Cc2ccccc2)CC1)Nc1cccc(Cl)c1 | -60.7
2 | CCOC(=O)C1=C(c2ccccc2)Nc2ncnn2C1c1ccc(OC)c(OC)c1OC (centres unmarked) | -5.55
3 | O=C(Cc1coc2cc3c(cc12)CCC3)NCC1(N2CCCCC2)CCCCC1 | -76.9
4 | C=CCNC(=O)/C(=C/c1ccccc1OCC)NC(=O)c1ccccc1 | 2.63
5 | CCCS(=O)(=O)N1CCC(C(=O)N2CCC(Cc3ccccc3)CC2)CC1 | -63
6 | Cc1cccc(NC(=O)c2sc3nc4c(c(-c5cccs5)c3c2N)CN(C)CC4)c1 | -51.6
7 | CCN(CC)CCN(C(=O)c1ccc(S(=O)(=O)N(C)C2CCCCC2)cc1)c1nc2c(C)cccc2s1.Cl | -13.9
8 | CN(C(=O)c1ccc(OC2CCN(Cc3ccccn3)CC2)cc1)C1CCCCC1 | -9.82
9 | Cc1ccc(S(=O)(=O)N2CC(=O)NC(=O)C2)cc1 | 6.07
10 | Fc1ccccc1CN1CCN(c2ncccn2)CC1 | 5.66
11 | CCc1nnc(NC(=O)CSc2nnc(-c3cccnc3)n2C)s1 | 13.6
12 | COc1ccc(-c2cc3c(=O)n(CC(=O)NCCCN4CCC(N5CCCCC5)CC4)ncn3n2)cc1 | 21.5
13 | COCCNC(=O)/C(=C/c1ccccc1Cl)c1ccccc1 | -0.406
14 | O=C1CN(C(=O)CN2CCCCC2)C(c2ccccc2)c2cc(Br)ccc2N1 (centres unmarked) | -66.5
15 | Cc1ccc2nc(SCc3ccc([N+](=O)[O-])cc3)[nH]c2c1 | -65.1
16 | CC1CN(CCOc2cccc(Oc3ccccc3)c2)CC(C)O1.O=C(O)C(=O)O (centres unmarked) | 5.01
17 | Cn1cc(/C=C(\C#N)C(=O)Nc2cccc([N+](=O)[O-])c2)c2ccccc21 | 28.4
18 | CC(C)C(=O)Nc1ccccc1C(=O)OCC(=O)c1ccc2c(c1)OCCO2 | -10.4
19 | CCNC(=O)/C(=C/c1ccc2c(c1)OCO2)NC(=O)c1ccc(Br)cc1 | -58.3
20 | CCOC(=O)N1CCN(c2c(N3CC=C(c4ccccc4)CC3)c(=O)c2=O)CC1 | -51.9
21 | O=C1NC(Cc2c[nH]c3ccccc23)C(=O)N1CCOc1ccccc1 (centres unmarked) | -22.7
22 | Cc1cc(C)cc(N2CC(c3nc4ccccc4n3C)CC2=O)c1 (centres unmarked) | -10.8

Row | SMILES | hERG current change (%, negative = inhibition) at 10uM [%]
23 | O=C(NCCc1ccc(C(F)(F)F)cc1)C1CCC(=O)N(CCCc2ccccc2)C1 (centres unmarked) | -50.2
24 | Cc1ccc(NC(=O)C2CSC3(C)CCC(=O)N23)cc1S(=O)(=O)N1CCOCC1 (centres unmarked) | 2.81
25 | COc1cccc(CN2CCN(Cc3cc4ccccc4o3)CC2CCO)c1 (centres unmarked) | -10.7
26 | Nc1nc(SCC(=O)Nc2ccc([N+](=O)[O-])cc2Br)n[nH]1 | 3.65
27 | COC(=O)c1cc2sc(Cl)cc2n1Cc1nc(-c2ccccc2)oc1C | 3.5
28 | CC1CCN(CC(O)Cn2c3ccccc3c3ccccc32)CC1 (centres unmarked) | -54
29 | O=C(COC(=O)CCCN1C(=O)c2ccccc2C1=O)Nc1cc(Cl)cc(Cl)c1 | -3.11
30 | Cc1[nH]c(C)c(S(=O)(=O)N2CCN(c3cccc(Cl)c3)CC2)c1C(=O)N1CCCC1 | -6.94
31 | Cc1cc2cc(CN(CCCO)S(=O)(=O)c3cccc4nsnc34)c(=O)[nH]c2cc1C | 0.493
32 | O=C(Nc1ccc(OCc2ccccc2Cl)cc1)c1cccnc1 | 1.02
33 | COc1c(C)cc(C(=O)C2CCCN(Cc3ccccn3)C2)cc1C (centres unmarked) | -16.5
34 | CCN1CCN(CC(=O)Nc2ccc(N(C)C)cc2)CC1.O=C(O)C(=O)O | -2.52
35 | O=C1C2C(C(=O)N1c1nccs1)C1C=CC2C12CC2 (centres unmarked) | -8.95
36 | CC1CCCC(NC(=O)c2cccc(N3CCCC3=O)c2)C1C (centres unmarked) | -13.5
37 | O=C(Nc1ccc(F)c(F)c1)c1ccc(-n2cncn2)c([N+](=O)[O-])c1 | -35.7
38 | Cc1ccc(S(=O)(=O)N2CCN(C(=O)CCC(=O)NCc3ccc(F)cc3)CC2)cc1 | -24
39 | CN(C)S(=O)(=O)NCC1CCCN(Cc2ccc(-c3ccccc3)cc2)C1 (centres unmarked) | -50.8
40 | CCOC(=O)C1CCCN(C(=S)Nc2cccc(Cl)c2)C1 (centres unmarked) | -5.74
41 | CCCCCCCNC(=O)C1(CC2CC(c3cccc(Br)c3)=NO2)CCN(C(=O)OC(C)(C)C)CC1 (centres unmarked) | 3.88
42 | Cc1ccsc1C(=O)NNC(=O)c1csc(N2CCOCC2)n1 | 12.7
43 | CCOC(=O)N1CCN(C(=O)C2CCCN(S(=O)(=O)c3ccc(OCC)cc3)C2)CC1 (centres unmarked) | -46.2
44 | CC(C)C(CCNCc1ccccn1)c1ccc(Cl)cc1 (centres unmarked) | -41.6

Row | SMILES | hERG current change (%, negative = inhibition) at 10uM [%]
45 | CC(C)c1ccc(O)c(NC(=O)c2cccnc2)c1 | 6.07
46 | O=C(CCCNC(=O)/C(=C\c1ccccc1F)NC(=O)c1ccccc1)OCc1ccccc1 | -9.13
47 | Cc1cccn2c(=O)c(C=O)c(N3CCN(c4ccc(F)cc4)CC3)nc12 | -22.1
48 | O=C(c1ccc(F)cc1F)N1CCN(c2ccccn2)CC1 | 0.804
49 | O=C(COC(=O)CCc1ccc(S(=O)(=O)N2CCOCC2)cc1)NC1CCCCCC1 | -10.8
50 | Cc1ccc(C(=O)N/C(=C/c2ccco2)C(=O)O)cc1 | -3.15
51 | Cn1c(N2CCN(C(c3ccccc3)c3ccccc3)CC2)nc2ccccc21 | -51.7
52 | CC(/C=N/NC(=O)c1ccccc1F)=C\c1ccccc1 | 12.7
53 | O=C(CSc1nnc(-c2ccccc2)n1-c1ccccc1)NCc1ccco1 | 1.47
54 | CCN(CC)S(=O)(=O)c1cccc(NC(=O)c2ccc(C#N)cc2)c1 | -35
55 | COc1ccc(C(=O)N2CCN(c3ncccn3)CC2)cc1[N+](=O)[O-] | -2.35
56 | CS(=O)(=O)c1nc(S(=O)(=O)c2ccc(Cl)cc2)c(N2CCC3(CC2)OCCO3)s1 | -59.3
57 | CCOc1ccc(N(CC(=O)Nc2cccc(Br)c2)S(C)(=O)=O)cc1 | -1.12
58 | COc1ccc(OC)c(-c2nc(C(=O)NCCCN3CCOCC3)cc3c2[nH]c2ccccc23)c1 | -65.7
59 | CC1=C(C#N)C(=O)N(C2CCS(=O)(=O)C2)C(=O)/C1=C\c1ccco1 (centres unmarked) | 7.81
60 | O=C(NC1=NCCS1)c1cc2ccccc2o1 | -23.8
61 | COc1ccccc1NC(=O)/C(=N/OCc1ccc(C#N)cc1)C(C)=O | -18.2
62 | Cc1ccccc1NC(=O)c1ccc2ccccc2c1 | -8.12
63 | CCN(CC(=O)NCc1cccs1)C(=O)COc1ccc(C(C)=O)cc1 | -45.1
64 | O=C(Cc1noc2ccccc12)NNC(=S)Nc1ccc(Cl)cc1 | 16.5
65 | CC(=O)c1cccc(CN2CCC(CO)(CCOc3ccccc3)CC2)c1 | -41.5
66 | Cc1cccc(C(=O)NNC(=O)c2csc(N3CCOCC3)n2)c1C | -9.89

Row | SMILES | hERG current change (%, negative = inhibition) at 10uM [%]
67 | Cl.O=[N+]([O-])c1cc(CN(CCO)CCO)ccc1O | -2.79
68 | COc1ccccc1NC(=O)N1CCC(C(=O)c2ccc(F)cc2)CC1 | 0.487
69 | O=C(CCC(=O)Nc1ccccc1Cl)N/N=C/c1ccccc1 | 16.5
70 | CCN1CCN(CCNC(=O)c2ccc(/C=C3/Sc4ccccc4N(Cc4cccc(C)c4)C3=O)cc2)CC1 | -22
71 | O=C(CN1CCN(S(=O)(=O)c2ccccc2[N+](=O)[O-])CC1)NC(=O)NCc1ccco1 | -5.96
72 | O=C(CN1CCC(n2nnc3ccccc32)CC1)Nc1ccc2c(c1)CCC2 | -39.3
73 | O=C(CSc1nnc(-c2cccs2)n1CC1CCCO1)N1CCCC1 (centres unmarked) | -14.4
74 | CCOc1ccc(NS(=O)(=O)c2ccc(C(=O)N3CCN(C(C)=O)CC3)cc2)cc1 | 26.6
75 | CCOc1ccccc1N1CC(C(=O)N2CCc3ccccc3C2)CC1=O (centres unmarked) | -19.4
76 | COCCC(=O)N1CCC(Oc2ccc(C(=O)NCc3ccon3)cc2)CC1 | 3.38
77 | CC1CCN(C(=O)CSc2nc3c(c(=O)n(C)c(=O)n3C)n2C)CC1 | 10.5
78 | COc1cc(CCCN[C@H](CN)Cc2ccccc2)cc(OC)c1OC | -4.22
79 | COc1ccc([N+](=O)[O-])cc1N(CC(O)CN(C)C)S(=O)(=O)c1ccccc1 (centres unmarked) | 5.54
80 | NS(=O)(=O)c1ccc(CCNC(=O)CSc2nc3ccccc3c(=O)n2CCN2CCOCC2)cc1 | 41.4
81 | COc1ccc(CN(CC(=O)NCc2ccc(F)cc2)C(=O)CCC(=O)Nc2ccccn2)cc1 | -28.2
82 | CCOC(=O)C(C)On1c(SC(C)C(=O)OCC)nc2ccccc2c1=O (centres unmarked) | -53.5
83 | CCOC(=O)C(Cc1c(F)cccc1F)(NC(C)=O)C(=O)OCC | 8.41
84 | CCCCCCSc1ccc([C@@H]2[C@H]3C(=O)N(C)C(=O)[C@H]3[C@]3(C(=O)OC)CCCCN23)cc1.O=C(O)C(F)(F)F | -10.9
85 | O=C(c1ccccc1F)N1CCN(c2ccc([N+](=O)[O-])c3cccnc23)CC1 | -65.5
86 | CCCN(Cc1cc2ccc(C)cc2[nH]c1=O)S(=O)(=O)c1ccccc1 | 6.34
